Pf Dd2 growth – P. falciparum Dd2 growth inhibition. 94,000 compounds, 2.3% hits. activity change, % at 10 µM. AID 1159554. SYBR Green, 72 h; active compounds read low; in the data active means activity change below about -80%; inconclusive means no clear call, values can overlap the other calls
C diff growth – blocks growth of Clostridium difficile; Clostridium difficile clinical isolate growth, OD600, 24 h; active compounds read low; growth activity, negative = inhibition, % at 16 µg/mL (by protocol); 86,000 compounds, 0.25% hits;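 active means mean growth activity at or below -80% and every replicate also at or below -80%; inconclusive means mean at or below -80% but some replicate above -80%; inactive means mean growth activity above -80%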
Numbers stand for hits; – = inactive; ? = inconclusive; · = no result shown; ! = a repeat was not active. Only some compounds are listed: those with a hit (about 2.4% of all), similar ones and a draw of the others.

SMILES	Pf Dd2 growth	C diff growth
Cc1noc(C)c1S(=O)(=O)N(C)C[C@H]1OCCCC[C@H](C)Oc2ccc(NC(=O)c3ccccc3)cc2C(=O)N([C@@H](C)CO)C[C@@H]1C	-86	–
C[C@@H]1CN([C@H](C)CO)C(=O)c2cccc(NC(=O)CCCCCC(=O)Nc3ccccc3N)c2O[C@@H]1CN(C)C(=O)Nc1ccc(C(F)(F)F)cc1	-88	–
C[C@H](CO)N1C[C@H](C)[C@@H](CN(C)C(=O)Nc2ccccc2)OCc2ccccc2-c2c(n(C)c3ccccc23)C1=O	–	·
C[C@H]1CN([C@@H](C)CO)C(=O)c2c(c3ccccc3n2C)-c2ccccc2CO[C@H]1CN(C)Cc1cccc(C(F)(F)F)c1	–	–
C[C@H](CO)N1C[C@H](C)[C@@H](CN(C)C(=O)Cc2cccnc2)Oc2cc(C#Cc3ccccc3F)ccc2S1(=O)=O	-84	–
CCCC#Cc1ccc2c(c1)O[C@H](CN(C)C(=O)Nc1ccc(OC)cc1)[C@H](C)CN([C@H](C)CO)S2(=O)=O	-87	·
O=C1CN(S(=O)(=O)c2ccccc2)C[C@@H]2[C@H](c3ccc(C#CCc4ccccc4)cc3)[C@@H](CO)N12	-84	–
C[C@@H]1CN([C@@H](C)CO)C(=O)c2cccc(NC(=O)Nc3cccc4ccccc34)c2O[C@H]1CN(C)C(=O)NC1CCCCC1	-89	·
CCC(=O)N1CC2(C1)CN(Cc1cccc(OC)c1)[C@H](CO)c1[nH]c3cc(OC)ccc3c12	–	–
CCCNC(=O)C[C@@H]1CC[C@@H]2[C@H](COC[C@@H](O)CN2C(=O)c2ccccn2)O1	–	·
C[C@@H]1CN([C@H](C)CO)C(=O)c2ccccc2-c2ccccc2CO[C@@H]1CN(C)Cc1ccc(Cl)c(Cl)c1	?	–
C[C@@H]1CN([C@@H](C)CO)C(=O)c2cc(/C=C/c3ccccc3)cnc2O[C@@H]1CN(C)C(=O)c1ccc(F)cc1	–	–
O=C(c1ccccc1F)N1CC2(C1)[C@@H](c1ccccc1)[C@@H](CO)N2CC1CCCC1	–	–
CCC(=O)N1CCC2(CC1)CN(Cc1cc(F)ccc1F)[C@H](CO)c1[nH]c3cc(OC)ccc3c12	-87	–
COc1ccc(S(=O)(=O)Nc2ccc3c(c2)C(=O)N([C@@H](C)CO)C[C@@H](C)[C@H](CN(C)S(=O)(=O)c2ccc(Cl)cc2)OCCCC[C@H](C)O3)cc1	–	–
C[C@H]1CN([C@@H](C)CO)C(=O)c2c(c3ccccc3n2C)-c2ccccc2CO[C@H]1CN(C)Cc1ccc(-c2ccccc2)cc1	-88	–
COc1cccc(S(=O)(=O)N[C@H]2CC[C@@H](CC(=O)NCc3ccc(Cl)cc3)O[C@H]2CO)c1	–	–
COc1cccc(S(=O)(=O)N2CCCCN3[C@H](C2)[C@H](c2ccc(C4=CCCCC4)cc2)[C@@H]3CO)c1	–	–
COc1ccc(S(=O)(=O)N(C)C[C@@H]2Oc3ccc(NC(=O)Cc4cn(C)c5ccccc45)cc3C(=O)N([C@@H](C)CO)C[C@@H]2C)cc1	–	–
COc1ccccc1NC(=O)N(C)C[C@H]1Oc2cc(Br)ccc2S(=O)(=O)N([C@@H](C)CO)C[C@@H]1C	–	–
COc1cccc(CN(C)C[C@H]2OCc3ccccc3-c3c(n(C)c4ccccc34)C(=O)N([C@@H](C)CO)C[C@H]2C)c1	-87	–
C[C@H]1CN([C@@H](C)CO)C(=O)c2cc(-c3cccnc3)cnc2O[C@@H]1CN(C)C(=O)c1cccc(F)c1	–	–
O=C(c1ccc(F)cc1)N1CC(=O)N2[C@H](C1)[C@H](c1ccc(-c3cccnc3)cc1)[C@@H]2CO	–	–
C[C@@H]1CCCCO[C@H](CN(C)Cc2ccc3c(c2)OCO3)[C@@H](C)CN([C@H](C)CO)C(=O)c2cc(NC(=O)Nc3ccccc3)ccc2O1	–	–
C[C@H](CO)N1C[C@H](C)[C@@H](CN(C)C(=O)NC2CCCCC2)Oc2c(NC(=O)CCCCCC(=O)Nc3ccccc3N)cccc2C1=O	–	–
SMILES	Pf Dd2 growth	C diff growth
COc1ccc(S(=O)(=O)N(C)C[C@H]2OCCCC[C@H](C)Oc3ccc(N(C)C)cc3C(=O)N([C@H](C)CO)C[C@@H]2C)cc1	-88	–
O=C(c1ccc(F)cc1)N1CC(=O)N2[C@H](CO)[C@H](c3ccc(-c4cccnc4)cc3)[C@H]2C1	-87.1	–
Cc1noc(C)c1S(=O)(=O)N(C)C[C@@H]1OCCCC[C@@H](C)Oc2ccc(NC(=O)C3CCCCC3)cc2C(=O)N([C@H](C)CO)C[C@H]1C	–	–
COc1ccc2c3c(n(C)c2c1)[C@@H](CO)N(C)CC31CN(C(=O)c2ccc3c(c2)OCO3)C1	–	–
CCCC#Cc1ccc2c(c1)O[C@@H](CN(C)C(C)=O)[C@H](C)CN([C@@H](C)CO)S2(=O)=O	–	–
CN1CCN(C(=O)C[C@@H]2CC[C@H]3[C@@H](COC[C@@H](O)CN3C(=O)Nc3ccc(F)cc3)O2)CC1	–	–
CO[C@@H]1CN(C)C(=O)c2cc(NC(=O)Nc3ccccc3Cl)ccc2OC[C@@H](C)N(C)C[C@H]1C	–	–
CO[C@@H]1CN(C)C(=O)c2ccc(NS(=O)(=O)c3cccc(F)c3)cc2OC[C@@H](C)N(C(=O)Cc2cccnc2)C[C@H]1C	–	·
OC[C@@H]1[C@@H](c2ccccc2)C2(CN(CCC(F)(F)F)C2)N1Cc1ccccc1	–	–
CCCC(=O)Nc1ccc2c(c1)OC[C@@H](C)N(Cc1cc(F)ccc1F)C[C@@H](C)[C@H](OC)CN(C)C2=O	-85.6	–
CO[C@@H]1CN(C)C(=O)c2ccc(NC(=O)Nc3ccccc3F)cc2OC[C@@H](C)N(CC2CC2)C[C@H]1C	-87.9	·
C[C@H]1CN([C@@H](C)CO)C(=O)Cc2cc(NC(=O)Cc3ccccc3)ccc2O[C@H]1CN(C)Cc1ccc(C(=O)Nc2ccccc2N)cc1	-86	–
C[C@H](CO)N1C[C@H](C)[C@@H](CN(C)Cc2ccc(-c3ccccc3)cc2)OCc2ccccc2-c2c(n(C)c3ccccc23)C1=O	-92	–
CCCNC(=O)N1C[C@H]2[C@@H](c3ccccc31)[C@H](CO)N2Cc1ccc(OC)cc1	–	–
O=C(C[C@H]1C=C[C@H](NC(=O)Cc2ccccn2)[C@H](CO)O1)NCCCN1CCOCC1	–	·
C[C@H](CO)N1C[C@H](C)[C@@H](CN(C)CC2CC2)OCCCC[C@H](C)Oc2ccc(NC(=O)c3ccccc3)cc2C1=O	–	–
C[C@@H]1CN([C@@H](C)CO)C(=O)c2cc(NC(=O)CCC(F)(F)F)ccc2O[C@@H](C)CCCCO[C@@H]1CN(C)S(=O)(=O)c1cccs1	–	–
CN(C)CC(=O)N[C@H]1CC[C@@H](CCNC(=O)C2CCCCC2)O[C@H]1CO	–	–
COc1ccc2c3c([nH]c2c1)[C@H](CO)N(Cc1ccncc1)CC31CN(C(=O)Cc2ccncc2)C1	–	–
C[C@H]1CN([C@@H](C)CO)C(=O)c2cccc(N(C)C)c2O[C@@H]1CN(C)C(=O)Nc1cccc2ccccc12	–	–

Screening results (PubChem)
